Assay outcomes deposited in PubChem by National Center for Advancing Translational Sciences (NCATS).
An excerpt weighted towards active compounds, which were near 1.2% of everything screened.
TrxR1 substrate: is turned over as a substrate by rat TrxR1 | purified TrxR1 substrate turnover, NADPH consumption readout | Potency, µM (series often up to 114 µM) | 390,000 compounds, 0.01% hits | AID 588456; note: nearly all actives have a fitted effect of over 50% in size
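Rat TrxR1, dispensed at 90 nM, was prereduced with 400 uM NADPH (final) for 5 min at ~22 deg C, then incubated with compound 15 min before 400 uM selenite. A first-read NADPH fluorescence drop versus no-compound background flagged substrates.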
mIDH1 inhibitor: human IDH1 R132H inhibition; O75874; IDH1-R132H enzyme, NADPH consumption, diaphorase/resazurin fluorescence; Potency, µM (doses to about 76.6 µM), hits mostly inhibitors; 390,000 compounds, 0.093% hits; note: nearly all actives have a fitted effect of over 65% in size
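IDH1-R132H (0.5 ug/mL) preincubated 30 min with compound, then NADPH (0.016 mM) and alpha-KG (2 mM) added; 80 min at RT, pH 7.5. Remaining NADPH coupled via diaphorase/resazurin to fluorescence (540/590 nm); concentration-response curves normalized to no-enzyme control.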
rTrxR1 inhibitor: inhibitors of rat thioredoxin reductase 1; recombinant rTrxR1, NADPH fluorescence consumption, selenite substrate; Potency, µM (top dose mostly 114 µM), usual class: inhibitors; 390,000 compounds, 1% hits; note: nearly all actives have a fitted effect of over 65% in size
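Rat TrxR1 (90 nM in the dispensed reagent) was pre-reduced with 400 uM NADPH for 5 min at room temperature, then incubated with compound for 15 min. After 400 uM selenite was added, NADPH fluorescence (Ex 340/Em 450 nm) was followed for 8 min.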
GLS inhibitor: glutaminase GLS (human) inhibition. 410,000 compounds, 0.21% hits. Potency, µM (doses to about 45.5 µM), most hits filed as inhibitors. GLS enzymatic activity, qHTS titration. O94925
Target sequence (O94925 whole entry, looked up): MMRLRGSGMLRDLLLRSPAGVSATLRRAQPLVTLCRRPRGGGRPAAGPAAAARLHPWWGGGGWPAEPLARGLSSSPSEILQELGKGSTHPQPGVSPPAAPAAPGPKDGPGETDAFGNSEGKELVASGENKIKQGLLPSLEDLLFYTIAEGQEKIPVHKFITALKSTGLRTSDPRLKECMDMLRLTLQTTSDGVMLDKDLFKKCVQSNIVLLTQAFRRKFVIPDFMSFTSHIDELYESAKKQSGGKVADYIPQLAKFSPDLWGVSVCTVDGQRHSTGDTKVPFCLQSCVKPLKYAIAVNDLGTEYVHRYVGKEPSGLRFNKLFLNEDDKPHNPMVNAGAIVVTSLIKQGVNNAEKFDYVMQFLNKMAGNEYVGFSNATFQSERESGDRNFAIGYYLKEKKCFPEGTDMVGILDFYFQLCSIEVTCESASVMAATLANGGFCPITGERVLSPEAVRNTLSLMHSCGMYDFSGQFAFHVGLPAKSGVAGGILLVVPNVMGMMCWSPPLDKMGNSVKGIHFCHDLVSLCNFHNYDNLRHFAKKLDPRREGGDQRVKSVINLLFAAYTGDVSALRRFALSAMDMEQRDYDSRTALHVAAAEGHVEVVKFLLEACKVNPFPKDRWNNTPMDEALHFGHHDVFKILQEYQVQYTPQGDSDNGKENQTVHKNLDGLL
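hKGA in 45 mM KH2PO4 pH 8.2, 0.02% Tween-20 with pin-transferred compounds; 1 mM L-glutamine (stock) plus glutamate oxidase/HRP/Amplex Red coupling added. Fluorescence read initially and after 30 min at RT.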
A number is an active result; 0 = inactive; ? = inconclusive; - = no result given; ! = repeats disagree; [ ] = dose if it differs, or a comment. Calls come from the whole dose curve; as a rule, active = well fitted curve in the direction sought with a large enough effect; inconclusive = small, poorly fitted or top-dose-only effect, or another doubt; inactive = no such curve, though single readings can be large; an effect the other way counts as inactive or inconclusive.

SMILES | TrxR1 substrate | mIDH1 inhibitor | rTrxR1 inhibitor | GLS inhibitor
COCCCNC(=O)c1sc2nc3n(c(=O)c2c1C)CCC3 | 0 | 0 | 0 | 0
CCCn1nc([N+](=O)[O-])c(C(C#N)c2nc3ccccc3o2)c(Cl)c1=O (stereo not drawn) | 0 | 0 | 11.2µM | 0
Cc1ccc(NCCC(=O)c2ccc(Cl)cc2)cc1C | 0 | 0 | 50.1µM | 0
Nc1nc2ccc(Br)cc2s1 | - | 0 | - | 0
Cn1nc([N+](=O)[O-])c(C(C#N)c2ccccn2)c(Cl)c1=O (stereo not drawn) | 0 | 0 | 2.82µM | 0
Cc1ccc(/C=C/C(=O)Nc2nnc(C)s2)o1 | 0 | 0 | 28µM | 0
CCCNC(=O)c1noc2c1CCc1cc(OC)ccc1-2 | 0 | 0 | ? | 0
O=C(OCC(=O)c1cccs1)c1ccccc1 | 0 | 0 | 0 | 0
CO/N=C(\C(=O)N[C@@H]1C(=O)N2C(C(=O)[O-])=C(C[n+]3cccc4c3CCCC4)CS[C@H]12)c1csc(N)n1 | - | - | - | 6.31µM
Cc1cc(Cl)ccc1N1C(=O)CC(NNC(=O)c2cccnc2)C1=O (stereo not drawn) | 0 | 0 | 0 | 7.1µM
CCc1ccc(-n2nc(C)c3c(C)cc(=O)n(CC(=O)Nc4cc(C)ccc4C)c32)cc1 | 0 | 0 | 0 | 0
O=C(C1COc2ccccc2O1)N1CCN(c2ccc([N+](=O)[O-])cc2)CC1 (stereo not drawn) | 0 | 0 | 1.41µM | 0
C/C(=N\NC(=S)Nc1ccccc1C)c1ccc(O)cc1 | 0 | 0 | 0 | 10µM
NC(CO)C(=O)NNCc1ccc(O)c(O)c1O (stereo not drawn) | 0 | 0 | 6µM | ?
Cc1ccc(NC(=O)CN2C(=O)N/C(=C/c3cccn3-c3ccc(C(=O)O)cc3)C2=O)cc1 | 0 | 0 | ? | 5.01µM
CCC(C(=O)N1CCN(Cc2ccc3c(c2)OCO3)CC1)n1nnc2ccccc2c1=O (stereo not drawn) | - | 0 | - | 0
O=C(C=Cc1ccco1)N1CCOCC1 | 0[2.29 µM] | 0 | 0 | 0
O=C(c1ccco1)N1CCN(C(=O)c2ccc(-c3ccc([N+](=O)[O-])cc3)o2)CC1 | 0 | 0 | 7.1µM | 0
Cc1cccc(N(Cc2ccccc2)C(=O)CCl)c1 | 0 | 0 | 8.9µM | 0
COc1cc(OC)cc(-c2nc3n(n2)C(c2ccccc2F)C(C(=O)Nc2cccnc2)=C(C)N3)c1 (stereo not drawn) | 0 | 0 | 0 | 0
CC(/C=C/c1ccco1)=N/NC(=O)c1ccccc1Cl | 0 | 0 | 16µM | 0
O=C(O)c1ccccc1C(=O)c1ccc(-c2ccccc2)cc1 | 0 | 0 | 0 | 0
Nc1ccc(C(=O)Nc2ccc3cc(S(=O)(=O)O)ccc3c2)cc1 | 0 | 0 | 0 | 0
COc1cc(C(C[N+](=O)[O-])c2c(C)[nH]c3ccccc23)ccc1O (stereo not drawn) | 0 | 0 | ? | 0
CN(Cc1ccco1)S(=O)(=O)c1nnc(NC(=O)c2ccccc2Cl)s1 | 0 | 0 | 25.1µM! | 0
SMILES | TrxR1 substrate | mIDH1 inhibitor | rTrxR1 inhibitor | GLS inhibitor
CC1=C(/C=C/C(C)=C/C=C/C(C)=C/C(=O)O)C(C)(C)CCC1 | 0 | 0 | 25µM! | 0
CCN(C(=O)COC(=O)/C=C/c1ccc(C)o1)c1c(N)n(Cc2ccccc2)c(=O)[nH]c1=O | 0 | 0 | 39.8µM | 0
Cn1nnnc1Sc1ncnc2scc(Br)c12 | 0 | - | 5.62µM | 0
CCN1C(C(=O)c2ccccc2)=C(OC(=O)COc2ccccc2)c2ccccc2S1(=O)=O | 0 | 0 | 28.2µM | 0
COc1ccc(C(C[N+](=O)[O-])c2c(-c3ccccc3)cc3ccccn23)cc1OC (stereo not drawn) | 0 | 0 | 15.8µM | 0
CC(=O)Nc1ccc(S(=O)(=O)O)c2cc(S(=O)(=O)O)c(N=Nc3ccc(N=Nc4ccc(S(=O)(=O)O)cc4)c4ccc(S(=O)(=O)O)cc34)c(O)c12 | 0 | - | 0 | -
COc1cc(C(C)=O)ccc1OCC(=O)N1CCCC1c1ccc2c(c1)OCCCO2 (stereo not drawn) | - | 0 | - | 0
Cn1nnnc1Sc1ncnc2scc(-c3ccccc3)c12 | 0[11.4 µM] | 0 | 0[11.4 µM] | 0
CSc1ccccc1C(=O)Nc1ccccc1C(=O)NC(C)C | 0 | 0 | 0 | 32µM
CCNc1nc(NCC)nc(N/N=C/c2ccc([N+](=O)[O-])o2)n1 | 0 | 0 | 45µM | 0
COCO[C@H]([C@@H](C)C=C(Br)Br)[C@@H](C)COCc1ccc(OC)cc1 | 0 | - | 0 | -
CC1(C(=O)O)CCC2(C)CCC3(C)C(=CC(=O)[C@@H]4C5(C)CC[C@H](O[C@H]6O[C@H](C(=O)O)C(O)C(O)[C@H]6O[C@@H]6O[C@H](C(=O)O)C(O)C(O)C6O)C(C)(C)[C@@H]5CCC43C)[C@@H]2C1 (stereo partly drawn) | - | - | - | 14.1µM
O=C1C(=O)C(c2cc(O)c(O)c(O)c2)Oc2cc(O)cc(O)c21 (stereo not drawn) | 0 | - | 12.6µM | -
CCOC(=O)C1=C(O)c2ccccc2C(=O)/C1=C\c1ccc(CC)cc1 | 0 | 0 | 10µM | 0
CN(C)c1cc2c3ccccc3ccc2c2ccccc12 | 0 | - | 0 | -
CCN(CC)c1ccc(N=Cc2ccccc2[N+](=O)[O-])cc1 | 0 | 0 | 71µM | 0
C=CCOc1ccc(C(c2c(O)nc(SC)[nH]c2=O)c2c(O)nc(SC)[nH]c2=O)cc1 | 0 | 0 | 7.94µM | 0
CC1=C(/C=C/C(C)=C\C=C\C(C)=C\C=C\C=C(C)\C=C\C=C(C)\C=C\C2=C(C)C[C@@H](O)CC2(C)C)C(C)(C)C[C@H](O)C1 | - | - | - | 0
COc1ccccc1N(CC(=O)NCc1ccco1)S(=O)(=O)c1ccc(C)cc1 | 0[0.0914 µM] | 0 | 31.6µM | 0
Cn1ncc(S(=O)(=O)Cc2ccccc2)c(Cl)c1=O | 0 | 0 | 1.1µM | 11µM
CCN(CC)c1ccc(N=Cc2ccc([N+](=O)[O-])o2)cc1 | 0 | 0 | 3.2µM | 0
COc1ccccc1NC(=O)Cc1csc(NC(=S)Nc2ccc(C)cc2)n1 | 0 | 0 | 8.91µM | 0
CCOc1ccc(S(=O)(=O)NCC(c2cccs2)S(=O)(=O)c2ccc(C)cc2)cc1 (stereo not drawn) | 0 | 0 | 0.891µM | 0
S=c1[nH]nc2n1CCCN2 | 0 | 0 | 0 | 11.2µM
CCc1ccc(NCCC(=O)c2ccc(Cl)cc2)cc1 | 0 | 0 | ? | 0
SMILES | TrxR1 substrate | mIDH1 inhibitor | rTrxR1 inhibitor | GLS inhibitor
Cc1ccccc1NC(=O)CSc1nc2ccc(NC(=O)CCc3ccccc3)cc2s1 | 0 | 0 | 0 | 0
CCOc1ccccc1C(c1c(O)nc(SC)[nH]c1=O)c1c(O)nc(SC)[nH]c1=O | 0 | 0 | ? | 0
CC(C)c1cnc2c(c1SCC(=O)Nc1cccc(F)c1)c(=O)n(C)c(=O)n2C | 0 | 0 | 0 | 0
Cc1cc(O)c(C(=O)/C=C/c2cccc([N+](=O)[O-])c2)c(=O)o1 | 0 | 0 | 0 | 0
Cc1ccc(S(=O)(=O)c2nc(C(C)(C)C)oc2N2CCOCC2)cc1 | 0 | 0 | 0.56µM | 0
O=C1[C@@H]2C[C@@H]3C[C@H]1C[C@@](O)(C3)C2 | - | - | - | 0
CC1(C(=O)NS(=O)(=O)c2cccc(C#N)c2)CCN1C(=O)CC1CCCC1 (stereo not drawn) | - | - | - | 0
Cc1occc1C(=O)NCc1ccc2c(c1)OCO2 | 0 | 0 | 0 | 0
O=C(CCl)N1N=C(c2ccco2)CC1c1cccs1 (stereo not drawn) | 0 | 0 | 2µM | 0
O=C(COC(=O)/C=C/c1cccs1)Nc1nc(-c2cccc(Br)c2)cs1 | 0 | 0 | 0 | 0
CSc1nc(O)c(C(c2cccc([N+](=O)[O-])c2)c2c(O)nc(SC)[nH]c2=O)c(=O)[nH]1 | 0 | 0 | 44.7µM | 0
Cc1ccc(C2=NN(C(=O)CCl)C(c3cccs3)C2)o1 (stereo not drawn) | 0 | 0 | 10µM | 0
